PubChem BioAssay (Tox21)
Results filed as inconclusive are left out. Where a call stands in place of a potency, no number is given. Unmarked numbers belong to inactive results. Active and inactive are the calls of the source. Calls come from the whole dose curve.
Potency is the fitted concentration of half-maximal effect.

Assay: qHTS assay for small molecule agonists of the antioxidant response element (ARE) signaling pathway - cell viability counter screen (AID 743203); note: nearly all actives have a fitted effect of over 55% in size
Conditions: ARE-bla HepG2 viability, CellTiter-Glo luminescence, 16 h; series mostly up to 73.3 µM
Source text: National Center for Advancing Translational Sciences [NCATS]
NIH Chemical Genomics Center [NCGC]
U.S. Environmental Protection Agency [EPA]
National Institutes of Environmental Health Sciences [NIEHS]
National Toxicology Program [NTP]
U.S. Food and Drug Administration [FDA]
Oxidative stress has been implicated in the pathogenesis of a variety of diseases ranging from cancer to neurodegeneration. The antioxidant response element (ARE) signaling pathway plays an important role in the amelioration of oxidative stress. The CellSensor ARE-bla HepG2 cell line (Invitrogen) can be used for analyzing the Nrf2/antioxidant response signaling pathway. Nrf2 (NF-E2-related factor 2) and Nrf1 are transcription factors that bind to AREs and activate these genes. The CellSensor ARE-bla Hep G2 cell line contains a beta-lactamase reporter gene under control of the Antioxidant Response Element (ARE) stably integrated into HepG2 cells. The activation of the report gene under culture conditions can be detected by fluorescence intensity. This cell line has been used to screen the Tox21 10K compound library to identify agonists that induce oxidative stress. The cytotoxicity of the Tox21 compound library against the ARE-bla cell line was tested in parallel by measuring the cell viability using CellTiter-Glo assay (Promega, Madison, WI) in the same wells.
Tox21 Assay Protocol Summary:
ARE-bla HepG2 cells were dispensed at 2,000 cells/5 ul/well in 1536-well white wall/solid bottom plates using a Multidrop Combi (ThermoFisher Scientific, Waltham, MA) dispenser. After the assay plates were incubated at 37C/5% CO2 for 5 hrs, 23 nL of compounds dissolved in DMSO, positive controls or DMSO only was transferred to the assay plate by a pintool work station (Kalypsys, San Diego, CA). The plates were incubated at 37C/5% CO2 for 16 hrs, followed by addition of 4 ul/well of CellTiter-Glo reagent into the assay plates using a Flying Reagent Dispenser (Aurora Discovery, San Diego, CA). After 30 min incubation at room temperature, the luminescence intensity in the assay plates was measured using a ViewLux (PerkinElmer, Shelton, CT) plate reader.
With `C/C(=C(\CCOP(=O)(O)O)SC(=O)c1ccccc1)N(C=O)Cc1cnc(C)nc1N` the viability change, negative = cytotoxic was 8.52% [at 8.36 µM].
In the case of `C[N+](C)(C)CCOC(=O)CCC(=O)OCC[N+](C)(C)C`, the Potency is reported as “inactive”.
For `CCc1cc(C2=C(C(=O)O)N(c3ccccc3C(F)(F)F)S(=O)(=O)c3ccccc32)cc2c1OCO2`, the Potency was 6.04 µM (active).
For `CC1(c2ccccc2)OC(C(=O)O)=CC1=O` (stereo not given), the Potency was “inactive”.
In the case of `CN(C)c1ccc(/C=C/c2ccc([N+](=O)[O-])cc2)cc1`, the viability change, negative = cytotoxic is reported as 0.634% [at 8.36 µM].
With `CC(=O)[O][Al]` the Potency was “inactive”.
With `O=C(NCC1CN(c2ccc(N3CCOCC3=O)cc2)C(=O)O1)c1ccc(Cl)s1` (stereo not given) the Potency was “inactive”.
For `OC(C#CCN1CCCC1)(c1ccccc1)c1ccccc1`, the Potency was “inactive”.
In the case of `COc1cc2nc(Cl)nc(N)c2cc1OC`, the Potency is reported as “inactive”.
For `C=C(C)C(=O)OCCO`, the Potency was “inactive”.
With `CCOC(=O)C(F)(F)F` the Potency was “inactive”.
In the case of `CCCCC(CC)COC(=O)COc1ccc(Cl)cc1Cl` (stereo not given), the Potency is reported as “inactive”.
With `C#Cc1cccc(Nc2ncnc3cc(OCCOC)c(OCCOC)cc23)c1` the Potency was “inactive”.
In the case of `COS(=O)(=O)C(F)(F)F`, the Potency is reported as “inactive”.
With `CC(C)(COC(=O)c1ccccc1)COC(=O)c1ccccc1` the Potency was “inactive”.
For `O=C(CS)Nc1ccccc1`, the Potency was “inactive”.
In the case of `Cc1c(N)cccc1[N+](=O)[O-]`, the Potency is reported as “inactive”.
For `O=C(Nc1ccccc1)c1ccccc1O`, the Potency was “inactive”.
In the case of `O=C(O)c1ccc(-n2nc(-c3ccccc3O)nc2-c2ccccc2O)cc1`, the Potency is reported as “inactive”.
For `O=C(c1ccc(F)cc1)C1CCN(CCn2c(=S)[nH]c3ccccc3c2=O)CC1`, the Potency was “inactive”.
With `CCN(CC)CCNC(=O)c1cc(Br)c(N)cc1OC` the Potency was “inactive”.
With `COc1ccc(C(=O)N2CCN(CC(=O)N3CCOCC3)CC2)cc1` the Potency was “inactive”.
With `COCCCN1CCC(NC(=O)c2cc(Cl)c(N)c3c2OCC3)CC1` the Potency was “inactive”.
For `C[N+]1(CC2COC(c3ccccc3)(C3CCCCC3)O2)CCCCC1` (stereo not given), the Potency was “inactive”.
For `CCCCNc1ccc(C(=O)OCCOCCOCCOCCOCCOCCOCCOCCOCCOC)cc1`, the Potency was “inactive”.
In the case of `CCCCCCCC#N`, the Potency is reported as “inactive”.
For `O=C(O)C1(C(=O)Nc2ccc(Cl)cc2Cl)CC1`, the Potency was “inactive”.
For `CC1CCC(=O)C1=O` (stereo not given), the Potency was “inactive”.
For `CC/C=C\CCOC(=O)CC`, the Potency was “inactive”.
For `COc1ccnc(CS(=O)c2nc3ccc(OC(F)F)cc3[nH]2)c1OC` (stereo not given), the Potency was “inactive”.
In the case of `CCCCCCCCCCCCCCOS(=O)(=O)O`, the Potency is reported as 61.1 µM (active).
For `COc1cccc(N(C)C(=S)Oc2ccc3c(c2)CCCC3)n1`, the Potency was “inactive”.
In the case of `O=C(NCCO[N+](=O)[O-])c1cccnc1`, the Potency is reported as “inactive”.
With `Cc1cccc(C)c1OCC(=O)N[C@@H](Cc1ccccc1)[C@@H](O)C[C@H](Cc1ccccc1)NC(=O)[C@H](C(C)C)N1CCCNC1=O` the Potency was “inactive”.
With `Nc1ccc([N+](=O)[O-])c(C(F)(F)F)c1` the Potency was “inactive”.
With `CN(C)CCN(Cc1ccc(Cl)cc1)c1ccccn1` the Potency was “inactive”.
In the case of `CN(C)CCN(Cc1ccccc1)c1ccccn1`, the Potency is reported as “inactive”.
In the case of `Nc1cccc(S(=O)(=O)c2cccc(N)c2)c1`, the Potency is reported as “inactive”.
In the case of `OCCN1CCN(CCCN2c3ccccc3C=Cc3ccccc32)CC1`, the Potency is reported as “inactive”.
In the case of `C#CCN(C)CCCOc1ccc(Cl)cc1Cl`, the Potency is reported as “inactive”.
